Values without a mark were called inactive. Results filed as inconclusive are left out. Where a call stands in place of a potency, no number is given. Active and inactive are the calls of the source. Calls come from the whole dose curve; as a rule, active = well fitted curve in the direction sought with a large enough effect; inconclusive = small, poorly fitted or top-dose-only effect, or another doubt; inactive = no such curve, though single readings can be large; an effect the other way counts as inactive or inconclusive. Where a SMILES comes first, the peptide text is derived from it. [ ]: non-standard residue; d: D form. ξ: configuration not given here. ξLac(3-iPr) = CC(C)CC(O)C(=O)O; NMeV = CN[CH](C(=O)O)C(C)C; NMeA = CN[CH](C)C(=O)O; βAla = NCCC(=O)O
What was measured:
[1] = system: Zika virus NS2B-NS3 protease (linked construct); assay: Primary screen NINDS Rhodamine qHTS for Zika virus inhibitors (AID 1347160); note: nearly all actives have a fitted effect of over 55% in size
Outline: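 In 10 mM Tris-HCl pH 8.0 containing 0.01% Tween 20, linked NS2B-NS3 protease (25 nM final) is exposed to test compounds for 15 min. Cleavage of 1.5 microM Rhodamine110 substrate is tracked by fluorescence over 15 min.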

[2] = molecular target: Calcium and integrin-binding protein 1 (Homo sapiens) (UniProt Q99828); assay: Primary qHTS for Identification of Calcium Integrin Binding Protein 1 (CIB1) Competitor (AID 1508620);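 note: GST tagged CIB1 binding a fluorescein labelled alphaIIb integrin peptide tracer; top concentration of the series differs between compounds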
Calcium and integrin-binding protein 1 (Homo sapiens), sequence (Q99828 whole entry, looked up): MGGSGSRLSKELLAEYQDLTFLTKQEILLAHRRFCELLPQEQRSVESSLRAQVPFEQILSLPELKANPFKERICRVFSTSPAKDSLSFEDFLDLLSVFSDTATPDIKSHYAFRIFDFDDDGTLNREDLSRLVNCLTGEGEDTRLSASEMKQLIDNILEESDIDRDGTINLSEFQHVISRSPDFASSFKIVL
Outline: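 Fluorescence polarization competition: GST-tagged CIB1 (1 uM final) preincubated with compound 15 min at room temperature, then FITC-labelled alphaIIb peptide (100 nM final) added. After 15 min at room temperature, polarization read at Ex 480/Em 540.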

[3] = molecular target: Glutathione peroxidase 1 (Homo sapiens) (UniProt P07203); assay: Primary qHTS Assay for Inhibitors of Recombinant Selenoprotein Glutathione Peroxidase 1 (GPX1) (AID 1845191); note: nearly all actives have a fitted effect of over 65% in size
Glutathione peroxidase 1 (Homo sapiens), sequence (P07203 whole entry, looked up): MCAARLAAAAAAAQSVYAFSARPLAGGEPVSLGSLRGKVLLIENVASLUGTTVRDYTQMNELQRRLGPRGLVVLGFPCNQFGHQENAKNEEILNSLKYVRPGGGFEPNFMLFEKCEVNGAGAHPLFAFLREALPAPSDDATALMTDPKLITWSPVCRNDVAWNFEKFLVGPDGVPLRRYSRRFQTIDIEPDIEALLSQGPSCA
Outline: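 GR-coupled assay: compounds preincubated 30 min at room temperature with GPX1, then reaction started with CHP; final 10 nM GPX1, 1 mM GSH, 0.5 mM CHP, 0.5 mM NADPH, 100 nM GR, 0.01% BSA, pH 7.5 Tris buffer. NADPH fluorescence (340/450 nm) read at 0 and 15 min.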

[4] = molecular target: Phospholipid hydroperoxide glutathione peroxidase GPX4 (Homo sapiens) (UniProt P36969); assay: Primary qHTS Assay for Inhibitors of Recombinant Selenoprotein Glutathione Peroxidase 4 (GPX4) (AID 1845192); note: nearly all actives have a fitted effect of over 65% in size
Phospholipid hydroperoxide glutathione peroxidase GPX4 (Homo sapiens), sequence (P36969 whole entry, looked up): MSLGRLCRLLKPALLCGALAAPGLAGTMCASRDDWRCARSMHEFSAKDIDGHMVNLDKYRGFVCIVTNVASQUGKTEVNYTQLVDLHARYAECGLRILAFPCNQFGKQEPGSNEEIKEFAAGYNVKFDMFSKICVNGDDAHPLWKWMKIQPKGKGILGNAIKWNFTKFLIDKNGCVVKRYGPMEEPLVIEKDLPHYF
Outline: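 GR-coupled assay: recombinant GPX4 preincubated 30 min with compound at room temperature; final 200 nM GPX4, 1 mM GSH, 0.5 mM cumene hydroperoxide, 0.5 mM NADPH, 100 nM GR, 0.01% BSA, pH 7.5 Tris. NADPH fluorescence (340/450 nm) read at 0 and 15 min.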

[5] = molecular target: Luciferin 4-monooxygenase (Photinus pyralis) (UniProt P08659); assay: Primary firefly luciferase (FLuc) qHTS assay for identification of artifact compounds. (AID 1845220); settings: outcome: dose series up to 54.1 µM unless noted; note: nearly all actives have a fitted effect of over 60% in size
Outline: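 Enzymatic FLuc inhibition assay: compounds pre-exposed to luciferin/ATP (10 uM each) for 15 min, then purified P. pyralis enzyme at 10 nM added. Read-out: luminescence at 5 min.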

[6] = Primary fluorescence-based thiol-reactive (MSTI) qHTS assay for identification of artifact compounds. (AID 1845221);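 note: thiol-reactive compounds lower the probe fluorescence signal; nearly all actives have a fitted effect of over 65% in size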
Outline: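 Compounds were incubated 1 h at room temperature in the dark with the MSTI probe (4 uM) in PBS pH 7.4, 2% DMSO. Signals were normalized between Acetyl-MSTI and MSTI.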

[7] = system: Nanoluciferase (engineered Oplophorus gracilirostris luciferase); assay: Primary Nanoluciferase (NLuc) qHTS assay for identification of artifact compounds. (AID 1845222);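 note: NLuc secreted into diluted conditioned medium of S16 cells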
Outline: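 S16 cell supernatant NLuc, 1:55; cpds qHTS; 15 min RT dark; Nano-Glo substrate 1:100, 5 min; luminescence; Hill fit of % inhibition.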

[8] = Primary redox qHTS assay for identification of artifact compounds. (AID 1845223)
Outline: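 Amplex Red (25 uM) and HRP (250 mU/mL) in HBSS, with compounds for 15 min, then 250 uM DTT for 30 min, room temperature, dark. Fluorescence 525/598 nm read; normalized to DMSO and 10 uM DA3003; Hill fit.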

CRL-7250 = normal cell line; assay: Cytotoxic Profiling of Annotated Libraries Using Quantitative High-Throughput Screening (AID 1296008); settings: Five cell lines viability, CellTiter-Glo ATP luminescence, 48-72 h; max response: active compounds read low; note: nearly all actives have a fitted effect of over 60% in size; note: potency is the fitted concentration of half-maximal effect
Outline: (§1)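 Cells exposed to compounds for 48 or 72 hr at 37 degrees Celsius. Viability read as ATP-coupled luminescence with CellTiter-Glo after 10 min at room temperature.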

Hek293T = assay: Primary qHTS to identify gynecologic anti-cancer compounds using libraries of approved drugs and bioactive compounds (AID 1345084); settings: Gynecologic cancer cell panel viability, ATPlite luminescence, 48 h, control line for the selectivity index; series mostly up to 57.5 µM; note: nearly all actives have a fitted effect of over 55% in size; note: potency is the fitted concentration of half-maximal effect
Outline: (§2)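 Luminescence from the ATPlite ATP-monitoring reagent indicates viable cell number; lower signal means cytotoxicity. Cells received compound 16 h after seeding and were exposed for 48 h across five concentrations.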

PA-1 = assay: as above; settings: Gynecologic cancer cell panel viability, ATPlite luminescence, 48 h; series mostly up to 57.5 µM
Outline: as §2

Tov112D = assay: as above; settings: Gynecologic cancer cell panel viability, ATPlite luminescence, 48 h; series mostly up to 57.5 µM
Outline: as §2

C33A = assay: as above; settings: Gynecologic cancer cell panel viability, ATPlite luminescence, 48 h; series mostly up to 57.5 µM
Outline: as §2

CAOV3 = assay: as above; settings: Gynecologic cancer cell panel viability, ATPlite luminescence, 48 h; series mostly up to 57.5 µM
Outline: as §2

CASKI = assay: as above; settings: Gynecologic cancer cell panel viability, ATPlite luminescence, 48 h; series mostly up to 57.5 µM
Outline: as §2

Es-2 = assay: as above; settings: Gynecologic cancer cell panel viability, ATPlite luminescence, 48 h; series mostly up to 57.5 µM
Outline: as §2

JEG-3 = assay: as above; settings: Gynecologic cancer cell panel viability, ATPlite luminescence, 48 h; series mostly up to 57.5 µM
Outline: as §2

Tov-21-G = assay: as above; settings: Gynecologic cancer cell panel viability, ATPlite luminescence, 48 h; series mostly up to 57.5 µM
Outline: as §2

KB-3-1 = assay: Cytotoxic Profiling of Annotated Libraries Using Quantitative High-Throughput Screening (AID 1296008); settings: Five cell lines viability, CellTiter-Glo ATP luminescence, 48-72 h; max response: active compounds read low; note: nearly all actives have a fitted effect of over 60% in size; note: potency is the fitted concentration of half-maximal effect
Outline: as §1

OV90 = assay: Primary qHTS to identify gynecologic anti-cancer compounds using libraries of approved drugs and bioactive compounds (AID 1345084); settings: Gynecologic cancer cell panel viability, ATPlite luminescence, 48 h; series mostly up to 57.5 µM; note: nearly all actives have a fitted effect of over 55% in size; note: potency is the fitted concentration of half-maximal effect
Outline: as §2

C/C=C(\C)C(=O)O[C@H]1CC2C(=C1C)[C@H]1OC(=O)[C@](C)(O)[C@]1(O)[C@H](OC(=O)CCC)C[C@@]2(C)OC(C)=O (stereo not given in full)
Potency [1]: inactive | Potency [2]: inactive | Potency [3]: inactive | Potency [4]: inactive | outcome [5]: inactive [at 25.7 µM] | Potency [6]: inactive | Potency [7]: inactive | Potency [8]: inactive | Potency (CRL-7250): 2.24 µM (active) | Potency (Hek293T): inactive | Potency (PA-1): 5.01 µM (active) | Potency (Tov112D): 5.01 µM (active)

C=C1C(=O)OC2/C=C(\COO)CC/C=C(\COC(C)=O)CC(OC(=O)C(C)CC)C12 (stereo not given)
Potency [1]: inactive | Potency [3]: inactive | Potency [4]: inactive | outcome [5]: inactive | Potency [6]: inactive | Potency [7]: inactive | Potency [8]: inactive | Potency (CRL-7250): 7.96 µM (active) | Potency (C33A): inactive | Potency (CAOV3): inactive | Potency (CASKI): inactive | Potency (Es-2): inactive | Potency (JEG-3): inactive | Potency (PA-1): inactive | Potency (Tov-21-G): inactive | Potency (Tov112D): inactive

Cc1ccc(Cn2nc(C(=O)N[C@@H]3C(C)(C)[C@@H]4CC[C@@]3(C)C4)cc2-c2ccc(Cl)c(C)c2)cc1
Potency [1]: inactive | Potency [2]: inactive | Potency [3]: inactive | Potency [4]: inactive | outcome [5]: inactive | Potency [6]: inactive | Potency [7]: inactive | Potency [8]: inactive | max response (CRL-7250): 0.138% | max response (KB-3-1): 0.44% | Potency (C33A): inactive | Potency (CASKI): inactive | Potency (Es-2): inactive | Potency (Hek293T): inactive | Potency (JEG-3): inactive | Potency (OV90): inactive | Potency (PA-1): inactive | Potency (Tov-21-G): inactive | Potency (Tov112D): inactive

C[C@@H]1O[C@@H](O[C@H]2CC[C@@]3(C)C(CC[C@@H]4C3CC[C@]3(C)[C@@H](C5=CC(=O)OC5)CC[C@]43O)C2)[C@H](O)[C@H](O)[C@H]1O (stereo not given in full)
Potency [1]: inactive | Potency [2]: inactive | Potency [3]: inactive | Potency [4]: inactive | outcome [5]: inactive [at 25.7 µM] | Potency [6]: inactive | Potency [7]: inactive | Potency [8]: inactive | Potency (KB-3-1): 0.796 µM (active) | Potency (C33A): 1 µM (active) | Potency (CAOV3): 3.98 µM (active) | Potency (CASKI): 4.47 µM (active) | Potency (Es-2): 1.26 µM (active) | Potency (Hek293T): 1 µM (active) | Potency (OV90): 5.62 µM (active) | Potency (PA-1): 1 µM (active) | Potency (Tov-21-G): 1 µM (active) | Potency (Tov112D): 0.355 µM (active)

COC(=O)[C@@]1(C)C(=O)C=C[C@]2(C)c3c(O)cc(C(C)C)cc3[C@H](O)[C@@H](OC(C)=O)C12 (stereo not given in full)
Potency [1]: inactive | Potency [2]: inactive | Potency [3]: inactive | Potency [4]: inactive | outcome [5]: inactive [at 25.7 µM] | Potency [6]: inactive | Potency [7]: inactive | Potency [8]: inactive | outcome (CRL-7250): inactive | Potency (C33A): inactive | Potency (CAOV3): inactive | Potency (CASKI): inactive | Potency (Es-2): inactive | Potency (Hek293T): inactive | Potency (JEG-3): inactive | Potency (OV90): inactive | Potency (PA-1): inactive | Potency (Tov-21-G): inactive | Potency (Tov112D): inactive

C/C(=C\c1csc(C)n1)[C@@H]1C[C@@H]2O[C@@H]2CCC[C@H](C)[C@H](O)[C@@H](C)C(=O)C(C)(C)[C@@H](O)CC(=O)O1
Potency [1]: inactive | Potency [2]: inactive | Potency [3]: inactive | Potency [4]: inactive | outcome [5]: inactive | Potency [6]: inactive | Potency [7]: inactive | Potency [8]: inactive | Potency (KB-3-1): 0.0082 µM (active) | Potency (JEG-3): inactive | Potency (OV90): inactive

CCC(C)C1NC(=O)C2CCCN2C(=O)C(CC(C)C)OC(=O)CCNC(=O)C(C)N(C)C(=O)C(C(C)C)N(C)C1=O (stereo not given) (cyclo([ξLac(3-iPr)]PI[NMeV][NMeA][βAla]); configuration not given here)
Potency [1]: inactive | Potency [2]: inactive | Potency [3]: inactive | Potency [4]: inactive | outcome [5]: inactive | Potency [6]: inactive | Potency [7]: inactive | Potency (C33A): inactive | Potency (CASKI): inactive | Potency (OV90): 3.98 µM (active)

— PubChem BioAssay (NCATS)
